C2C12 statin = suppression of simvastatin myotoxicity | C2C12 myotubes + simvastatin, ATP luminescence, 48 h; scaled: DMSO 0, geranylgeraniol control 100 | rescue of ATP level, % at 7.49 µM | 330,000 tested, 0.78% active | AID 602340;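 active = mean ATP rescue above about 67%, or every replicate alone reaching that limit, limit read from the data, passing the limit was not always enough; inconclusive = no clear call, values can overlap the other calls; inactive = mean under the limit and some replicate under it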;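 also: myotubes were challenged with 10 µM simvastatin during compound exposure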
MITF act = MITF TRPM1 promoter activation in melanoma cells; SK-MEL-5 TRPM1-promoter luciferase, 24 h; % of positive control, neutral wells = 0; activation, % at 12.5 µM; 300,000 tested, 0.75% active; AID 588334;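 active = mean activation of at least 80% with every replicate also reaching 80%; inconclusive = mean reaches 80% but some replicate falls short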;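 also: 0% = neutral control wells and 100% = parthenolide positive control wells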
GAA850 FXN act = activators of GAA850 frataxin (FXN) promoter. 360,000 tested, 0.56% active. HEK293 lucGAA850 FXN promoter luciferase reporter, 24 h; percent of 10 µM SAHA response. activation, % at 6 µM. AID 540364;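 active = activation above the average of all compounds screened plus 3 SD, cutoff fixed separately per campaign, cut at about 7.5% in these data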;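 also: 0% = DMSO wells and 100% = 10 µM SAHA wells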
esBAF inh = blocks esBAF chromatin remodeling in mouse ES cells; Bmi1-luciferase knock-in reporter, 24 h; 100% = twice the neutral-well signal; reporter increase, % at 12.5 µM; 350,000 tested, 2% active; in the data active = activation above about 40%; inconclusive = no clear call, values can overlap the other calls;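 also: 0% = median of the plate's neutral control wells and 100% = double that signal; a rise in the Bmi1 reporter signal indicates esBAF inhibition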
Wnt bcat act = activators of Wnt/beta-catenin signaling | AID 743398 | Wnt/beta-catenin reporter cell assay, activator, plate reader | 300,000 tested, 1.2% active | activation, % at 9.35 µM; in the data active = activation above about 30%, passing the limit was not always enough; inconclusive = no clear call, values can overlap the other calls;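 also: 0% = neutral control wells and 100% = positive control wells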
GAA30 FXN cntr = counter-screen for GAA850 frataxin promoter activators: GAA30 promoter activation | HEK293 lucGAA30 FXN promoter luciferase, 24 h; DMSO = 0%, 5 µM ipriflavone = 100% | 1,900 tested, 66% active | activation, % at 6 µM | shares compounds with GAA850 FXN act;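 active = mean activation above the mean of solvent-only control wells plus 3 SD, cut at about 22% in these data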;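 also: counterscreen of GAA850 promoter hits where activity marks nonselective or luminescence artifacts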
GAA850 confirm = confirmation of GAA850 frataxin (FXN) promoter activators | shares compounds with GAA850 FXN act | HEK293 lucGAA850 FXN promoter luciferase reporter, 24 h; 100% = activation by SAHA | activation, % at 6 µM | 1,900 tested, 86% active | AID 588351;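 active = mean activation above a set limit taken from the primary screen, cut at about 8% in these data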;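 also: 0% = DMSO wells and 100% = 10 µM SAHA wells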
An asterisk follows results filed as active; u = inconclusive; x = not tested or not shown. A selection: hits, their analogues and other compounds. The true share with any hit is near 3.3%.

SMILES | C2C12 statin | MITF act | GAA850 FXN act | esBAF inh | Wnt bcat act | GAA30 FXN cntr | GAA850 confirm
C[C@H](CO)N1C[C@H](C)[C@H](CN(C)S(=O)(=O)c2ccccc2)OCCCC[C@H](C)Oc2ccc(NC(=O)Nc3ccc(F)cc3)cc2C1=O | x | x | x | 5 | x | x | x
Cc1ccc(S(=O)(=O)N[C@@H]2CC[C@@H](CCNC(=O)CN3CCOCC3)O[C@@H]2CO)cc1 | 5 | x | x | -4 | x | x | x
COc1ccc(S(=O)(=O)N2CCCN(S(=O)(=O)c3ccc(OC)c(C)c3)CC2)cc1C | 45 | -3 | 8.3* | -5 | -4 | 30* | 17*
Cc1ccc2nc(-c3ccc(NC(=O)COC(=O)c4cncc(Br)c4)cc3)sc2c1 | -9 | -5 | 8.4* | -61 | u | 107* | 29*
COC(=O)[C@@]1(C)[C@H]2C(=O)N(Cc3ccccc3)C(=O)[C@H]2[C@H]2CN=C(SCc3ccccc3)N21 | -8 | 3 | 16* | -6 | -2 | 33* | 16*
O=C(NCCSCc1ccco1)Nc1cccc(Cl)c1 | -15 | 33 | 3 | 28 | x | x | x
CN(C(=O)COc1ncnc2ccccc12)C1CCCCC1 | -1 | -2 | 0 | -1 | -1 | x | x
C[C@H]1CN([C@@H](C)CO)C(=O)c2cc(C#CCN(C)C)cnc2O[C@H]1CN(C)Cc1ccc(F)cc1 | -6 | x | x | -2 | x | x | x
O=C(CNC(=O)c1ccccc1Cl)c1ccccc1 | 4 | 35 | 3 | 28 | 14 | x | x
COc1ccc(C2CC(c3cccc(C)c3)n3ncnc3N2)cc1 (stereo not given) | 6 | -3 | 1 | -3 | 0 | x | x
CS(=O)(=O)c1nc(-c2ccccc2)cc(C(F)(F)F)n1 | x | -95 | 25* | 31 | x | -82 | -27
C=C1CCN([C@H](C(=O)Nc2ccc(OC)cc2)C(C)C)S(=O)(=O)c2ccccc21 | 11 | -7 | 9.5* | -1 | -3 | 15 | 12*
O=C1CC(c2ccco2)Sc2nc3ccccc3n21 (stereo not given) | 4 | -1 | 8.3* | 0 | 47* | 84* | 22*
CC(=O)N1CC(=O)N=C1SCC(=O)Nc1nc(C)c(-c2ccccc2)s1 | 30 | 5 | 8.0* | -8 | -3 | 44* | 22*
COCC(=O)N(C)C[C@H]1Oc2cc(-c3ccccc3F)ccc2S(=O)(=O)N([C@H](C)CO)C[C@H]1C | -12 | x | x | -1 | x | x | x
Cn1/c(=N/N=C/c2ccccn2)sc2ccccc21 | x | 20 | 10* | x | 22 | 114* | 35*
ON=C1c2ccccc2-c2ccc(Br)cc21 | -14 | 1 | 1 | 4 | -1 | x | x
O=C(C[C@H]1C[C@@H]2c3cc(NC(=O)C4CCOCC4)ccc3O[C@@H]2[C@@H](CO)O1)NCc1cccc(F)c1 | 1 | x | x | 0 | x | x | x
Cc1ccc(NC(=O)C2Cc3ccccc3C(=O)O2)cc1 (stereo not given) | x | 35 | 8.3* | x | 29 | 86* | 33*
CN(C)C(=O)C[C@@H]1C=C[C@@H](NC(=O)NC2CCCCC2)[C@H](CO)O1 | -4 | x | x | -6 | x | x | x
C[C@@H]1CCCCO[C@H](CN(C)C)[C@H](C)CN([C@H](C)CO)C(=O)c2cc(NC(=O)Nc3ccc(C(F)(F)F)cc3)ccc2O1 | 6 | x | x | -5 | x | x | x
C[C@@H]1CN([C@@H](C)CO)C(=O)c2cc(NS(C)(=O)=O)ccc2O[C@@H](C)CCCCO[C@@H]1CN(C)C(=O)CCCN(C)C | 16 | x | x | -2 | x | x | x
O=C(Nc1ccccc1N1CCOCC1)c1ccc2c(c1)OCO2 | x | -9 | -2 | x | -2 | x | x
O=[N+]([O-])c1ccccc1Nc1c2ccccc2nc2ccccc12 | -5 | -2 | 9.6* | 1 | -6 | 32* | 16*
Cc1ccccc1S(=O)(=O)N(C)C[C@@H]1OCc2ccccc2-c2c(n(C)c3ccccc23)C(=O)N([C@H](C)CO)C[C@@H]1C | 9 | x | 20* | 3 | -3 | 18 | 10*
SMILES | C2C12 statin | MITF act | GAA850 FXN act | esBAF inh | Wnt bcat act | GAA30 FXN cntr | GAA850 confirm
C[C@H](CO)N1C[C@H](C)[C@@H](CN(C)C(=O)CC2CC2)Oc2cc(C#CC3CC3)ccc2S1(=O)=O | 9 | x | x | -1 | x | x | x
CC(C)(C)OC(=O)CC(S(=O)(=O)c1ccccc1)S(=O)(=O)c1ccccc1 | -7 | x | 18* | 0 | 0 | -20 | 42*
Brc1ccccc1OCCCn1cnc2ccccc21 | -1 | 92* | 8.7* | 48* | 26 | 101* | 36*
C/C(=N\Nc1nncc2ccccc12)c1ccc(O)cc1 | 8 | 8 | 4 | 2 | 29 | x | x
CCCC#Cc1cnc2c(c1)C(=O)N([C@H](C)CO)C[C@H](C)[C@@H](CN(C)C(=O)Nc1ccccc1F)O2 | 17 | x | x | 0 | x | x | x
CN(c1ccccc1)c1ccc(/C=N/N2CCOCC2)cc1 | -6 | 144* | 7.9* | 31 | x | 114* | 36*
O=C(N[C@H]1CC[C@@H](CCNS(=O)(=O)c2ccccc2)O[C@H]1CO)c1cccc(F)c1 | -4 | x | x | 2 | x | x | x
CCOc1ccc(OCc2ccc(C(=O)O)o2)cc1 | 6 | -45 | 2 | 20 | x | x | x
CC1CCCCC1NC(=O)/C=C/c1nc2ccccc2s1 (stereo not given) | x | 67 | 2 | x | 25 | x | x
CC1CCCC(C)N1CCCNC(=O)c1ccc2c(c1)NC(=O)c1ccccc1S2 (stereo not given) | -1 | 7 | 6 | -7 | 0 | x | x
O=C(O)COn1c(-c2ccc(Cl)cc2)nc2ccc(Cl)cc21 | x | 57 | 5 | x | 13 | x | x
Cc1cc(-c2onc(C)c2C(=O)Oc2ccc(Cl)cc2)no1 | 4 | 5 | 0 | -11 | -5 | x | x
CO[C@H]1CC[C@H]2CCOc3c(C#N)cccc3C(=O)N(C)[C@H](C)C(=O)N(C)C[C@@H]1O2 | 6 | x | x | -9 | x | x | x
N#C/C(=C/c1ccc(N2CCCCC2)o1)c1cccc(F)c1 | 27 | 46 | 15* | 74* | 3 | 106* | 41*
CN1CCN(C(=O)C[C@@H]2CC[C@H]3[C@@H](COC[C@H](O)CN3CC3CCCCC3)O2)CC1 | 8 | x | x | 0 | x | x | x
Clc1ccc(N=C2SCC3CCCCN23)cc1 (stereo not given) | -6 | 97* | 8.2* | 53* | 16 | 99* | 42*
Nc1cccn2c(-c3ccc(Cl)c(Cl)c3)cnc12 | x | 23 | 12* | x | -1 | 111* | 43*
O=C(/C=C/c1ccccc1)c1c[nH]c2ccccc12 | -32 | 77 | 12* | 20 | 46* | 142* | 52*
Cc1cc(NC(=O)CSc2nc(C(C)C)nc3sc(C)c(C)c23)no1 | -1 | -14 | 7.9* | 0 | -6 | -6 | 13*
COc1ccc(OC)c2nc(-c3ccc4c(c3)OCO4)ccc12 | 0 | 46 | 9.5* | -6 | 48* | 124* | 44*
Cc1ccc(CC(=O)NCc2ccc3c(c2)OCO3)cc1 | -1 | 16 | -1 | 8 | -2 | x | x
